Source: PubChem BioAssay AID463173 (ICCB-Longwood Screening Facility, Harvard Medical School, 2010)
Hit rate of the full screen: of about 52,000 compounds, about 4,300 (8.3%) were called active. Rule as the data show it: active = survival mostly below about 52% (no sharp cut-off); inactive = mostly above about 56%. For the sample, actives were picked, then their nearest neighbours and some compounds at random.

What follows are compounds tested on DeltatarO mutant (assay: growth inhibition of S. aureus wild type versus tarO mutant, primary screen, teichoic acid synthesis inhibitors, RN4220, OD600 (AID 463173)). Conditions: OD600, 18 h, active compounds read low, screened at 18.75 µg/mL (by protocol).
`CCOC(=O)c1c(C)oc2nc(C)nc(NCC3CCN(Cc4ccccc4C)CC3)c12` was tested, and the survival was 86% (inactive). For `Cc1ccc(-n2c(=O)c3c4c(sc3n(CC(=O)C(C)(C)C)c2=O)CCCCC4)cc1C`, the survival was 89% (inactive). With `COC(=O)C1=CN(C2CC2)C=C(C(=O)OC)C1c1ccsc1` the survival was 60% (active). With `CCOC(=O)C1CCN(c2cc(C)c(C#N)c3nc4ccccc4n23)CC1` the survival was 100% (inactive). With `Cc1ccc(OCc2cc(=O)n3c4c(sc3n2)CCCC4)cc1C` the survival was 82% (inactive). For `CCOC(=O)c1c(C)oc2ncnc(Nc3ccc(OC)cc3OC)c12`, the survival was 97% (inactive). With `Cc1cc(N2CCCCC2)nc2ccc(NC(=O)c3cccc(F)c3)cc12` the survival was 83% (inactive). For `Cc1ccc2c(=O)cc(C(=O)N(Cc3ccc(C(C)(C)C)cc3)C3CCS(=O)(=O)C3)oc2c1` (centres undefined), the survival was 35% (active). `COc1ccc(NC(=O)c2coc(C)c2)cc1` was tested, and the survival was 82% (inactive). For `CCCOC(=O)c1ccc(Cn2nnc3sc4c(c3c2=O)CCC(C)C4)cc1` (centres undefined), the survival was 79% (inactive). `CC(=O)Nc1ccc(NC(=O)C(NC(=O)C2CCC(C)CC2)C(C)C)cc1` (centres undefined) was tested, and the survival was 128% (inactive). For `CC(c1ccccc1F)n1cc(C(=O)NCCCn2ccnc2)nn1` (centres undefined), the survival was 96% (inactive). In the case of `Cc1cccc(N2C(=O)CS/C2=N/NC(=O)c2cccc(Cl)c2)c1`, the survival was 97% (inactive). In the case of `COc1ccc(S(=O)(=O)c2c(SC)nn(CC(=O)Nc3ccc(C)c(Cl)c3)c2N)cc1`, the survival was 83% (inactive). For `CCOC(=O)c1cnc2ccc(Cl)cc2c1Nc1ccc(N2CCOCC2)cc1`, the survival was 0% (active). In the case of `COc1cc(CN(C(=O)c2cccc(Cl)c2)c2ccccn2)cc(OC)c1OC`, the survival was 82% (inactive). `COc1ccccc1NC(=O)CSc1oc(-c2cccs2)nc1S(=O)(=O)c1ccc(Br)cc1` was tested, and the survival was 68% (inactive). For `COc1ccc(OCc2nc3ccccc3n2Cc2ccccc2Cl)cc1`, the survival was 39% (active). In the case of `COc1ccc2nc(SCC(=O)O)[nH]c2c1`, the survival was 104% (inactive). In the case of `CN(C(=O)c1ccc2c(c1)N(Cc1cccc(Cl)c1)C(=O)c1ccccc1S2=O)C1CCCCC1` (centres undefined), the survival was 101% (inactive). With `Cc1ccc(C)c(N2CCN(S(=O)(=O)c3ccc4c(c3)n(C)c(=O)c(=O)n4C)CC2)c1` the survival was 76% (inactive). For `COc1cc(/C=C(\C#N)C(=O)Nc2ccc(C)cc2)ccc1OCc1cc(=O)n2nc(C)sc2n1`, the survival was 78% (inactive). `O=C(/C=C/c1cn(CC(O)CN2CCc3ccccc32)c2ccccc12)c1ccc(Br)cc1` (centres undefined) was tested, and the survival was 68% (inactive). For `O=c1c(NCCc2ccc(Cl)cc2)nccn1-c1ccccc1`, the survival was 55% (inactive). With `CC(C)S(=O)(=O)c1oc(-c2ccc(F)cc2)nc1S(=O)(=O)c1ccccc1` the survival was 33% (active). With `O=C(CC1N=C2c3ccccc3N=C(SCC(=O)Nc3ccccc3F)N2C1=O)NCc1ccc2c(c1)OCO2` (centres undefined) the survival was 73% (inactive). With `O=C(O)c1ccccc1SC1CC(=O)N(c2ccc(N3CCCCC3)cc2)C1=O` (centres undefined) the survival was 90% (inactive). In the case of `Cc1oc(-c2ccccc2F)nc1CS(=O)(=O)CC(=O)N1CCN(c2cccc(C(F)(F)F)c2)CC1`, the survival was 78% (inactive). In the case of `O=C(Cn1c(=O)n(Cc2ccco2)c(=O)c2oc3ccccc3c21)Nc1ccccc1`, the survival was 67% (inactive). In the case of `CC(C)(C)c1ccc(Cn2c(=N)n(CC(O)c3ccco3)c3ccccc32)cc1` (centres undefined), the survival was 5% (active). With `CCOc1ccc(N2CC(c3nc4ccccc4n3CCOc3ccccc3OC)CC2=O)cc1` (centres undefined) the survival was 46% (inactive). For `CCOc1ccccc1CNC(=O)c1cnn(-c2ccc(C)cc2)c1-n1cccc1`, the survival was 37% (active). With `O=C(CSc1nc2c([nH]c3ccccc32)c(=O)n1-c1ccccc1)N1CCc2ccccc21` the survival was 101% (inactive). For `COc1ccc(Cl)cc1NC(=O)Cn1c(=O)c(-c2ccccc2NC(C)=O)nc2ccccc21`, the survival was 103% (inactive). With `Cc1ccc(C2c3cccn3CCN2S(=O)(=O)c2ccc([N+](=O)[O-])cc2)cc1` (centres undefined) the survival was 99% (inactive). `CCOC(=O)c1c(C)[nH]c(C)c1S(=O)(=O)NCC(=O)Nc1cc(C)ccc1OC` was tested, and the survival was 60% (inactive). In the case of `Cc1cccc(C)c1NC(=O)Cn1nnc(S(=O)(=O)c2ccccc2)c1N`, the survival was 91% (inactive). In the case of `CCCCSCCCNC(=O)C1CCN(Cc2nc(-c3cccc(Br)c3)oc2C)CC1`, the survival was 68% (inactive). With `CCN(C(=O)Cn1nc(Cc2ccncc2)c2ccccc2c1=O)c1cccc(Cl)c1` the survival was 83% (inactive). `CCOC(=O)c1c(NC(=O)CCCOc2ccc(C(C)(C)C)cc2)sc2c1CCCC2` was tested, and the survival was 14% (active). In the case of `O=C(CSc1ncc2c(n1)-c1ccccc1N(Cc1ccc(Cl)cc1)S2(=O)=O)c1ccccc1`, the survival was 144% (inactive). With `COc1ccccc1CNC(=O)CCc1c(C)c2ccc(OC)c(C)c2oc1=O` the survival was 74% (inactive). For `CCCCC(=O)N1CCc2cc(OC)c(OC)cc2C1COc1ccc(C(=O)OCC)cc1` (centres undefined), the survival was 70% (inactive). In the case of `Oc1ccc(Nc2nc(-c3ccc(O)cc3)cs2)cc1`, the survival was 1% (active). `COc1ccc(NC(c2nnc(-c3ccccc3)o2)c2ccccc2F)cc1Cl` (centres undefined) was tested, and the survival was 59% (inactive). `Cc1cccc(N2CCN(S(=O)(=O)c3ccc4c(c3)CC(=O)N4C)CC2)c1C` was tested, and the survival was 129% (inactive). For `COc1ccc(OCC(=O)Nc2cc(-c3nc4ccccc4s3)ccc2C)cc1`, the survival was 45% (active). In the case of `CCn1nc(C)c2c(-c3ccccc3)cc(=O)n(C(C)C(=O)NCCc3ccc(OC)c(OC)c3)c21` (centres undefined), the survival was 92% (inactive). For `COc1ccc(-n2ncc(C(=O)NCc3ccco3)c2C2CCN(C(=O)OC(C)(C)C)CC2)cc1`, the survival was 83% (inactive). `CC1CCN(C(C(=O)O)c2ccccc2)CC1` (centres undefined) was tested, and the survival was 98% (inactive). `Cc1ccc(-c2c(C)n3c4c(=O)n(C)c(=O)n(C)c4nc3n2CCCO)cc1` was tested, and the survival was 81% (inactive). In the case of `N#Cc1nc(-c2ccc(COc3ccccc3)o2)oc1N1CCCCC1`, the survival was 48% (inactive). `O=C(COc1ccc(Br)cc1Cl)Nc1ncn[nH]1` was tested, and the survival was 91% (inactive). With `CCn1c2ccccc2c2cc(NC(=O)COc3ccc(C)cc3C)ccc21` the survival was -5% (active). In the case of `O=C(Nc1ccccn1)C(=NO)C(=O)Nc1ccccn1`, the survival was 98% (inactive). In the case of `CCn1cc(S(=O)(=O)c2cccc(C)c2)c(=O)c2cc(F)c(N3CCCCC3C)cc21` (centres undefined), the survival was 83% (inactive). `CCOc1cccc2sc(N(Cc3cccnc3)C(C)=O)nc12` was tested, and the survival was 89% (inactive). `Cc1cc(Nc2ccc(Cl)cc2)n2cnnc2n1` was tested, and the survival was 65% (inactive). For `O=C(Oc1cccc(-n2cnnn2)c1)C1CCCCC1`, the survival was 94% (inactive).
